Source: PubChem BioAssay (Tox21)
Calls of active or inactive are those of the source. Unless noted, the call rests on the fitted dose curve; in most records, active means well fitted curve in the direction sought with a large enough effect in the repeat runs; inconclusive means weak or mixed curves; inactive means no such curve, though single readings can be large; an effect the other way counts as inactive or inconclusive.

Assays:
[1] = qHTS assay for small molecules that induce genotoxicity in human embryonic kidney cells expressing luciferase-tagged ATAD5 (AID 651632); further: nearly all actives have a fitted effect of over 15% in size
Summary of the method: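 A rise in luciferase signal from ATAD5-tagged HEK293T cells marks genetic stress. Cells were exposed to compounds for 16 hr at 37C, 5% CO2, then luciferase was quantified after a 30 min room-temperature incubation with Amplite.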

[2] = qHTS assay for small molecule agonists of the p53 signaling pathway - cell viability (AID 651633; calls by dose curve; further: nearly all actives have a fitted effect of over 30% in size; further: potency means the concentration at half of the fitted maximal effect)
Summary of the method: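 p53RE-bla cells, seeded at 4,000 per well and rested 5 h at 37 C/5% CO2, received compounds in DMSO for 16 h at 37 C. CellTiter-Glo was then added, and luminescence was read after 30 min at room temperature to gauge cytotoxicity.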

[3] = qHTS assay for small molecule disruptors of the mitochondrial membrane potential (AID 720635); further: potency means the concentration at half of the fitted maximal effect
Summary of the method: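 HepG2 cells (2,000/well) attached overnight at 37C, then took compound for 1 hr at 37C, 5% CO2. Mito-MPS dye was added for 30 min; fluorescence was read at 490/535 nm (monomers) and 540/590 nm (aggregates).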

[4] = qHTS assay to test for compound auto fluorescence at 590 nm (red) in HepG2 cells (AID 720674)
Summary of the method: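 Compound auto-fluorescence is scored relative to Rose Bengal sodium, measured at 540/590 nm in live HepG2 cultures after 1 hr compound contact (37 C, 5% CO2).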

[5] = qHTS assay to test for compound auto fluorescence at 535 nm (green) in HepG2 cells (AID 720675)
[6] = qHTS assay to test for compound auto fluorescence at 460 nm (blue) in HEK293 cells (AID 720678)
Summary of the method: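 Intrinsic compound fluorescence is recorded in live HEK293 cultures after overnight incubation at 37C, 5% CO2, using excitation 405 nm and emission 460 nm. Values are referenced to triamterene.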

[7] = qHTS assay to test for compound auto fluorescence at 590 nm (red) in HEK293 cells (AID 720679)
Summary of the method: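 Red autofluorescence, HEK293 cells: 2,000 cells/well; attach 4-5 hr 37C; add 23 nL cpd or DMSO; incubate o/n 37C 5% CO2; read Ex540/Em590; Rose Bengal sodium reference.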

[8] = qHTS assay to test for compound auto fluorescence at 535 nm (green) in HEK293 cells (AID 720680)
[9] = qHTS assay to test for compound auto fluorescence at 460 nm (blue) in HEK293 cell free culture (AID 720681)
Summary of the method: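 Test compounds were pinned into cell-free culture medium (DMEM with 10% FBS) and fluorescence was read directly at Ex/Em 405/460 nm. Signals were expressed as fluorescence equivalents of triamterene, with DMSO vehicle as control.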

[10] = qHTS assay to test for compound auto fluorescence at 535 nm (green) in HEK293 cell free culture (AID 720682)
Summary of the method: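 Steps: dispense DMEM/10% FBS into empty wells; pin in compound or DMSO; measure fluorescence at 485/535 nm. Values are fluorescein equivalents.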

[11] = qHTS assay to test for compound auto fluorescence at 590 nm (red) in HEK293 cell free culture (AID 720683)
Summary of the method: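 Tox21 10K library compounds were pinned into cell-free DMEM with 10% FBS and fluorescence was read at excitation 540 nm. Activity is expressed as Rose Bengal sodium equivalency.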

[12] = qHTS assay to test for compound auto fluorescence at 590 nm (red) in HepG2 cell free culture (AID 720684)
Summary of the method: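 Readout: intrinsic compound fluorescence at 590 nm emission after 540 nm excitation, scaled to Rose Bengal sodium. Matrix was cell-free MEM with 10% FBS; DMSO vehicle wells served as control.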

[13] = qHTS assay to test for compound auto fluorescence at 460 nm (blue) in HepG2 cell free culture (AID 720685)
Summary of the method: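 Cell-free plates of MEM plus 10% FBS received 23 nL compound or DMSO vehicle; blue-channel (405/460 nm) intensity scored against triamterene as reference fluorophore.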

[14] = qHTS assay to test for compound auto fluorescence at 535 nm (green) in HepG2 cell free culture (AID 720686)
[15] = qHTS assay to test for compound auto fluorescence at 460 nm (blue) in HepG2 cells (AID 720687)
Summary of the method: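 Cells (2,000/well in MEM with 10% FBS) attached overnight at 37 C, then were exposed to compound or DMSO for 1 hr at 37 C, 5% CO2. Fluorescence read at Ex/Em 405/460 nm, expressed as triamterene-equivalent signal.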

[16] = qHTS assay for small molecule disruptors of the mitochondrial membrane potential - cell viability (AID 720634; calls by dose curve; further: nearly all actives have a fitted effect of over 20% in size; further: potency means the concentration at half of the fitted maximal effect)
Summary of the method: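 Cytotoxicity was quantified from ATP content by CellTiter-Glo luminescence in the same wells as the MMP dye read-out. HepG2 (2,000 cells/well) were plated overnight and exposed to compounds for 1 hr at 37 C.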

[17] = target: Glucocorticoid receptor (Homo sapiens) (UniProt P04150); test: qHTS assay to identify small molecule agonists of the glucocorticoid receptor (GR) signaling pathway (AID 720691; active means well fitted activation curve with a large enough effect in the signal ratio in the repeat runs, not every such curve was filed as active; inconclusive means weak or mixed curves, or effect the other way; inactive means no such curve, though single readings can be large or run the other way; the % refers to the signal ratio; further: potency means the concentration at half of the fitted maximal effect)
Sequence of Glucocorticoid receptor (Homo sapiens) (P04150 whole entry, looked up): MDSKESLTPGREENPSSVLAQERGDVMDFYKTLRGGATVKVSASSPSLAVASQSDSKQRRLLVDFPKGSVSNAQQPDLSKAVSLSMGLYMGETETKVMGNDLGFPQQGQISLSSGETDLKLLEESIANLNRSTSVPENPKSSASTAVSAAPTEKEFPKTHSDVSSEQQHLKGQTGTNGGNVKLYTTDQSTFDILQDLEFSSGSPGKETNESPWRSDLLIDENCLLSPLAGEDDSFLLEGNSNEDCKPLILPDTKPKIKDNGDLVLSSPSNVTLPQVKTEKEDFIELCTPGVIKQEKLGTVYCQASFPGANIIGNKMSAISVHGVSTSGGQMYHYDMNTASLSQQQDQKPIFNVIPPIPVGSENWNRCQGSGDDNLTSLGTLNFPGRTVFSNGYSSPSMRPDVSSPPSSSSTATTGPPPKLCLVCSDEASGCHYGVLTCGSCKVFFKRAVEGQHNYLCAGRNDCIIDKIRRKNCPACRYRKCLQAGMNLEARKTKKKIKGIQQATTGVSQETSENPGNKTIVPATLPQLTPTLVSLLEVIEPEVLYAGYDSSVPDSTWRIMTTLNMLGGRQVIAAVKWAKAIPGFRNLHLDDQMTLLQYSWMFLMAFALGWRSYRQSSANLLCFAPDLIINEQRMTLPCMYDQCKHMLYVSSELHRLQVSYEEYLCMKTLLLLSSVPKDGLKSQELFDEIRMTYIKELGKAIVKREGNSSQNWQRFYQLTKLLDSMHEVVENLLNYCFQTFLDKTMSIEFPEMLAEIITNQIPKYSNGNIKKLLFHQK
Summary of the method: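 Agonist-mode qHTS in HeLa cells stably expressing a glucocorticoid-response-element beta-lactamase reporter. Fluorescence intensity read with FRET substrate (2 h, room temperature) after 18 h compound treatment at 37 C.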

[18] = qHTS assay for small molecules that induce genotoxicity in human embryonic kidney cells expressing luciferase-tagged ATAD5 - cell viability (AID 651634; calls by dose curve; further: nearly all actives have a fitted effect of over 25% in size; further: potency means the concentration at half of the fitted maximal effect)
Summary of the method: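 Cytotoxicity counter-readout: after 15.5 hr compound treatment at 37C, live-cell protease activity in ATAD5-luciferase HEK293T cells measured by CellTiter-Fluor fluorescence, 30 min development at 37C.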

[19] = target: Glucocorticoid receptor (Homo sapiens) (UniProt P04150); test: qHTS assay to identify small molecule antagonists of the glucocorticoid receptor (GR) signaling pathway (AID 720692; active means well fitted inhibition curve with a large enough effect in the signal ratio in the repeat runs, not every such curve was filed as active; inconclusive means weak or mixed curves, or effect the other way; inactive means no such curve, though single readings can be large or run the other way; the % refers to the signal ratio)
Summary of the method: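 Inhibition of dexamethasone-driven (5 nM final) beta-lactamase expression was measured in GRE-reporter HeLa cells over 18 h at 37C. Fluorescence was read after 2 h with the B/G FRET substrate at room temperature.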
On the % scale 0 is the no-effect control and ±100 the full control effect.

COCCCCCCCCOCCC[Si](C)(O[Si](C)(C)C)O[Si](C)(C)C
inactive: Potency [1] | Potency [2] | outcome [4] | outcome [5] | Potency [6] | outcome [7] | outcome [8] | Potency [9] | outcome [10] | outcome [11] | outcome [12] | Potency [13] | outcome [14] | Potency [15]
active: Potency [3] 4.86 µM

CC(C)(C)c1cc(CCC(=O)OCC(COC(=O)CCc2cc(C(C)(C)C)c(O)c(C(C)(C)C)c2)(COC(=O)CCc2cc(C(C)(C)C)c(O)c(C(C)(C)C)c2)COC(=O)CCc2cc(C(C)(C)C)c(O)c(C(C)(C)C)c2)cc(C(C)(C)C)c1O
inactive: Potency [1] | Potency [2] | Potency [16] | outcome [4] | outcome [5] | Potency [6] | outcome [7] | outcome [8] | Potency [9] | outcome [10] | outcome [11] | outcome [12] | Potency [13] | outcome [14] | Potency [15] | Potency [17]

CN(C)CC[C@@H](c1ccc(Br)cc1)c1ccccn1
inactive: Potency [1] | Potency [18] | Potency [3] | outcome [4] | outcome [5] | Potency [6] | outcome [7] | outcome [8] | Potency [9] | outcome [10] | outcome [11] | outcome [12] | Potency [13] | outcome [14] | Potency [15]

CC(C(=O)O)c1ccc(C(=O)c2ccccc2)s1 (centres undefined)
inactive: Potency [1] | Potency [2] | fluorescence, relative to Rose Bengal [4] -0.233% [at 18.6 µM] | fluorescence, % of triamterene [6] 0.0309% [at 18.6 µM] | fluorescence, % of fluorescent control [7] -0.0493% [at 18.6 µM] | fluorescence, % of fluorescein [8] 0.0614% [at 18.6 µM] | fluorescence, % of fluorescent control [9] -0.0527% [at 18.6 µM] | fluorescence, % of fluorescent control [11] -0.0875% [at 18.6 µM] | fluorescence, % of Rose Bengal [12] 0.261% [at 18.6 µM] | fluorescence, % of fluorescent control [13] -0.006% [at 18.6 µM] | fluorescence, % of fluorescein control [14] 0.146% [at 18.6 µM] | fluorescence, % of fluorescent control [15] 0.0098% [at 18.6 µM]

Cn1sccc1=O
inactive: Potency [1] | Potency [18] | Potency [16] | outcome [4] | outcome [5] | outcome [7] | outcome [8] | Potency [9] | outcome [10] | outcome [11] | outcome [12] | Potency [13] | outcome [14] | Potency [15]
active: Potency [3] 61.1 µM

NC(N)=NN=C(/C=C/c1ccc([N+](=O)[O-])o1)/C=C/c1ccc([N+](=O)[O-])o1
active: Potency [2] 2.37 µM | Potency [18] 10.6 µM | Potency [16] 18.8 µM | Potency [3] 2.66 µM | Potency [17] 6.74 µM [inconclusive]
inactive: outcome [4] | outcome [5] | Potency [6] | outcome [7] | outcome [8] | Potency [9] | outcome [10] | outcome [11] | outcome [12] | Potency [13] | outcome [14] | Potency [15]

Cc1cc(O)ccc1N
inactive: Potency [1] | Potency [18] | outcome [4] | Potency [6] | outcome [7] | outcome [8] | Potency [9] | outcome [10] | outcome [11] | outcome [12] | Potency [13] | Potency [15] | Potency [17]

CC1(C)CCC(C)(C)c2cc(NC(=O)c3ccc(C(=O)O)cc3)ccc21
inactive: Potency [1] | Potency [16] | outcome [4] | outcome [7] | outcome [8] | Potency [9] | outcome [10] | outcome [11] | outcome [12] | Potency [13] | outcome [14] | Potency [15] | Potency [17]
active: Potency [3] 24.8 µM

CCCCCCCCCCCCCCCCCBr
inactive: Potency [1] | Potency [18] | Potency [16] | fluorescence, relative to Rose Bengal [4] -0.244% [at 18.6 µM] | fluorescence, % of fluorescein control [5] -0.0441% [at 18.6 µM] | fluorescence, % of fluorescent control [7] 0.301% [at 18.6 µM] | fluorescence, % of fluorescein [8] 0.0114% [at 18.6 µM] | fluorescence, % of fluorescent control [9] -0.0559% [at 18.6 µM] | activity change [10] -0.0304% [at 18.6 µM] | fluorescence, % of fluorescent control [11] -0.288% [at 18.6 µM] | fluorescence, % of Rose Bengal [12] 0.0382% [at 18.6 µM] | fluorescence, % of fluorescent control [13] 0.0584% [at 18.6 µM] | fluorescence, % of fluorescein control [14] 0.134% [at 18.6 µM] | fluorescence, % of fluorescent control [15] 0.0228% [at 18.6 µM] | Potency [17] | Potency [19]

C[C@@H](C1=C(CCN(C)C)Cc2ccccc21)c1ccccn1
inactive: Potency [1] | Potency [16] | Potency [3] | outcome [4] | outcome [5] | Potency [6] | outcome [7] | outcome [8] | Potency [9] | outcome [10] | outcome [11] | outcome [12] | Potency [13] | Potency [15]

Cn1c(NCCN(CCO)CCCc2ccc([N+](=O)[O-])cc2)cc(=O)n(C)c1=O
inactive: Potency [1] | Potency [18] | Potency [16] | outcome [4] | outcome [5] | Potency [6] | outcome [7] | outcome [8] | Potency [9] | outcome [10] | outcome [11] | outcome [12] | outcome [14] | Potency [15] | Potency [19]

NCCCN(CCO)CCO
inactive: Potency [1] | Potency [16] | outcome [4] | outcome [5] | Potency [6] | outcome [7] | outcome [8] | Potency [9] | outcome [10] | outcome [11] | outcome [12] | Potency [13] | outcome [14] | Potency [15]

COc1ccc([C@@H]2Sc3ccccc3N(CCN(C)C)C(=O)[C@@H]2OC(C)=O)cc1
inactive: Potency [1] | Potency [18] | Potency [16] | Potency [3] | outcome [4] | outcome [5] | Potency [6] | outcome [7] | outcome [8] | Potency [9] | outcome [10] | outcome [11] | outcome [12] | Potency [13] | Potency [15] | Potency [17]

CCCCCCCC/C=C\CCCCCCCC(N)=O
active: Potency [3] 48.5 µM
inactive: Potency [1] | Potency [18] | Potency [16] | outcome [4] | outcome [5] | Potency [6] | outcome [7] | outcome [8] | Potency [9] | outcome [10] | outcome [11] | outcome [12] | Potency [13] | outcome [14] | Potency [15] | Potency [17] | Potency [19]

CCc1nn(C2CCCCC2)c2cc(C3(C#N)CCC(C(=O)O)CC3)ccc12 (centres undefined)
inactive: Potency [1] | Potency [16] | outcome [4] | outcome [5] | Potency [6] | outcome [7] | outcome [8] | Potency [9] | outcome [10] | outcome [11] | outcome [12] | Potency [13] | outcome [14] | Potency [15] | Potency [17]
active: Potency [18] 27.3 µM

CCCCCOC(=O)COc1cc(N2C(=O)C3=C(CCCC3)C2=O)c(F)cc1Cl
inactive: Potency [1] | Potency [18] | outcome [4] | outcome [5] | Potency [6] | outcome [7] | outcome [8] | Potency [9] | outcome [10] | outcome [11] | outcome [12] | outcome [14] | Potency [15]
